TDP1 inh – qHTS Assay for Inhibitors of Tyrosyl-DNA Phosphodiesterase (TDP1); AID 485290, 2010; Potency, µM (series often up to 130 µM), without a hit: top-dose activity change, negative = inhibition, usual class: inhibitors; hit rate 0.28% among 350,000; Tyrosyl-DNA phosphodiesterase 1 (Homo sapiens), Q9NUW8; recombinant TDP1, AlphaScreen DNA substrate cleavage; also: potency is read from the fitted curve at half-maximal effect; % is scaled to controls: 0 for no effect and ±100 for the full control effect; nearly all actives have a fitted effect of over 40% in size
Target sequence (Q9NUW8 whole entry, looked up): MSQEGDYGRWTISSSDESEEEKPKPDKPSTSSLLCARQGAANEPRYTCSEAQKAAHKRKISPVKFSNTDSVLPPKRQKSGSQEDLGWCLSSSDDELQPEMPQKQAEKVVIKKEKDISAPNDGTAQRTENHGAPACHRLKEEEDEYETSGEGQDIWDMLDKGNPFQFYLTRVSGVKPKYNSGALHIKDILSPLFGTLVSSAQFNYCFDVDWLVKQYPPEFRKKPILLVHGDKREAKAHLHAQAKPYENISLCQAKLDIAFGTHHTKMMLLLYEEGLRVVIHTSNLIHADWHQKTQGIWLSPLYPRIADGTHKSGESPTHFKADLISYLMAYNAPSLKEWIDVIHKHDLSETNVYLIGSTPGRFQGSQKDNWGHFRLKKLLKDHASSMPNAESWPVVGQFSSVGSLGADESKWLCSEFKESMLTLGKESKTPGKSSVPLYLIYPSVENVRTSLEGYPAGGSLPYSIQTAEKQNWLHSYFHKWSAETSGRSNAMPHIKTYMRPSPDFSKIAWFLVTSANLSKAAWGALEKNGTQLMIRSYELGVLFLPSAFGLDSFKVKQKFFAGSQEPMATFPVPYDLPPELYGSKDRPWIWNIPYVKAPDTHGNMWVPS
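Enzyme-compound mixtures sat 15 min at room temperature, followed by a 5 min reaction with 15 nM final substrate and 10 min with AlphaScreen beads. Recombinant human Tdp1 was used at 1 nM final.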
TGFb SMAD3 inh – qHTS for Inhibitors of TGF-b | HepG2 CAGA-GFP TGF-b/SMAD3 reporter, GFP fluorescence, 18 h; TGF-beta stimulated, 500 pg/mL final | Potency, µM (top dose mostly 46.1 µM), without a hit: at the top dose activity, negative = inhibition, most hits filed as inhibitors | hit rate 1.2% among 410,000; also: potency is read from the fitted curve at half-maximal effect; % is scaled to controls: 0 for no effect and ±100 for the full control effect; nearly all actives have a fitted effect of over 65% in size
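HEPG2 CAGA-GFP, 1000 cells/well; 2 h settle, 37 C; cpd via pin tool; TGF-b 500 pg/mL final; 18 h, 37 C; GFP imaging ex488/em500-530; %Activity normalised to -TGF-b and +DMSO controls; CRC fit, curve class.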
DT40 TDP1 no CPT – qHTS for Inhibitors of human tyrosyl-DNA phosphodiesterase 1 (TDP1): qHTS in cells in absence of CPT; DT40 Tdp1-/- hTDP1 cells, no CPT, ATP luminescence, 48 h; Potency, µM (highest dose often 46.2 µM), for inactives: top-dose activity change, negative = growth inhibition, hits mostly inhibitors; hit rate 15% among 420,000; AID 686978, 2013; also: potency is read from the fitted curve at half-maximal effect; % is scaled to controls: 0 for no effect and ±100 for the full control effect; nearly all actives have a fitted effect of over 55% in size
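A cellular qHTS used chicken DT40 cells lacking endogenous Tdp1 but carrying stably transfected human TDP1. Compounds were applied without camptothecin, and cell growth kinetics were judged by ATP-dependent luminescence after ≥48 hr.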
HepG2 tox – qHTS for Inhibitors of TGF-b: Cytotox Counterscreen | HepG2 CAGA-GFP viability, ATP luminescence, 18 h | Potency, µM (top dose mostly 46.1 µM), for the others: top-dose activity change, negative = cytotoxicity, most hits filed as cytotoxic | hit rate 0.76% among 410,000 | AID 588856, 2011; also: potency is read from the fitted curve at half-maximal effect
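CellTiter-Glo luminescence gave cytotoxicity after 18 hours at 37 degrees C. The cells were HepG2 CAGA-GFP in 1% FBS DMEM, stimulated with 500 pg/mL TGF-beta after compound addition. %Activity was normalised to no-cell wells (complete cell-killing) and DMSO (no toxicity), and curves were fitted and classified.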
IL1B secr inh – qHTS for Inhibitors of Inflammasome Signaling: IL-1-beta AlphaLISA Primary Screen; activity change, % at 57.5 µM; hit rate 4.7% among 360,000; THP-1 LPS/ATP IL-1B secretion, AlphaLISA, 16 h; hits give low values; in the data active = activity change below about -50%; inconclusive = mostly about -30% to -49%; also: % is scaled to controls: 0 for no effect and ±100 for the full control effect
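Secreted IL-1B measured by AlphaLISA bead assay after 16 h compound exposure of THP-1 cells; compounds (final up to 57.5 uM) added 1 h before LPS (250 ng/mL) and ATP (1.25 mM) stimulation; lower signal means less secretion.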
DT40 TDP1 CPT – qHTS for Inhibitors of human tyrosyl-DNA phosphodiesterase 1 (TDP1): qHTS in cells in presence of CPT | chicken DT40 Tdp1-/-;hTDP1 cells + 20 nM CPT, ATP luminescence, 48 h | Potency, µM (doses to about 46.2 µM), for the others: top-dose activity change, negative = growth inhibition, actives largely listed as inhibitors | hit rate 12% among 420,000; also: potency is read from the fitted curve at half-maximal effect; % is scaled to controls: 0 for no effect and ±100 for the full control effect; nearly all actives have a fitted effect of over 55% in size
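Cell growth measured by CellTiter-Glo luminescence after a minimum 48 h, 37 C compound exposure with 20 nM CPT in Tdp1-knockout DT40 cells stably expressing hTDP1, seeded 400/well; qHTS titration format.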
* = called active by the depositor; ? = inconclusive; · = no result shown; ! = repeats disagree; [ ] = dose if it differs, or a comment. A selection: hits, their analogues and other compounds. The true share with any hit is near 19%. Unless noted, calls follow the shape of the dose curve; as a rule, active = well fitted curve in the direction sought with a large enough effect; inconclusive = small, poorly fitted or top-dose-only effect, or another doubt; inactive = no such curve, though single readings can be large; an effect the other way counts as inactive or inconclusive.

SMILES	TDP1 inh	TGFb SMAD3 inh	DT40 TDP1 no CPT	HepG2 tox	IL1B secr inh	DT40 TDP1 CPT
CCOC(=O)C1CCN(C(=O)c2ccc3c(SCC(=O)O)c4c(nc3c2)CCCC4)CC1	0.0%	-4.1%	-11.9%	-3.7%	14.3	1.1%
CCOC(=O)c1cccc(NS(=O)(=O)c2ccc(-c3coc(C)n3)cc2)c1	5.5%	-17.8%	?	-14.1%	·	1.2%
Cc1c(C(=O)NCCSCc2c(F)cccc2Cl)cnn1-c1ccc(F)cc1	5.5%	?	25.9µM*	-43.3%	-21.1	?
Nc1nn2cc(-c3ccccc3)nc2c2ccccc12	2.5%	?	?	-41.5%	-99.6*	?
C[C@@H]1/C=C\CC(=O)OC[C@H]2O[C@@H](C=C[C@@H]2O)[C@H](C)/C=C\CC(=O)OC1	-1.6%[21 µM]	·	·	·	·	·
Cn1c(=O)c2cc(C(=O)NC3CCCCCC3)sc2c2ccccc21	-4.7%	-5.1%	18.4µM*	-33.0%	·	?
O=C(Sc1ccc(Cl)cc1)c1ccccn1	·	-8.0%	16.4µM*	-30.7%	-82.6*	16.4µM*
Cc1cccc(N(CC(=O)Nc2cccc(Cl)c2C)S(C)(=O)=O)c1C	·	-4.7%	?	1.9%	·	?
c1ccc(Nc2c(-c3c[nH]c4ccccc34)nc3ccccn23)cc1	8.8%	-16.2%	11.6µM*	-40.3%	·	14.6µM*
CC(=O)Nc1cc(C(F)(F)F)ccc1OCCOc1ccccc1	·	10.5%	16.4µM*	-25.7%	-9.9	?
COc1ccc(CNC(=O)c2cc(C)nn2-c2ccccc2)cc1	·	-9.1%	0.3%	-12.9%	-7.0	-11.0%
O=c1[nH]c(SCc2nc3ccccc3c(=O)n2-c2ccccc2)nc2ccccc12	2.7%	-2.6%	?	-9.5%	13.7	11.6µM*
CCOC(=O)C1CCCN(C(=O)Cn2ncc3c4ccccc4n(C)c3c2=O)C1 (centres undefined)	-2.5%	-23.2%	?	-6.9%	·	-2.2%
Cc1ccc(-c2cc(C(=O)Oc3ccc(C#N)cc3)no2)cc1	-2.6%	?	?	-20.2%	·	-26.6%
CCCn1c(SCC(=O)NCc2ccc(C)cc2)n[nH]c1=O	5.8%	17.7%	13.1%	-8.1%	-7.6	-18.1%
CCOC(=O)c1cc(-c2ccc(C)cc2)n(CC(=O)NC2CCCCCC2)c1C	-1.0%	?	?	-4.4%	·	23.1µM*
Cc1ccc(S(=O)(=O)N2CCN(C(=O)c3cc(C4CC4)nc4c3cnn4C(C)C)CC2)cc1	-1.1%	?	4.11µM*	-31.2%	?	?
Cc1[nH]n(-c2ccc([N+](=O)[O-])cc2)c(=O)c1C=NCC1CCCO1 (centres undefined)	0.6%	?	10.3µM*	-50.1%	9.9	10.3µM*
C/C(=N\NC(=S)NC(C)C)c1ccc(Cl)c([N+](=O)[O-])c1	-2.7%	?	18.4µM*	-32.4%	-91.6*	18.4µM*
O=C(NC1CCCCCC1)c1cc2c(Cl)nc3ccccc3c2s1	2.3%	12.2%	-13.5%	-3.1%	·	0.0%
Cc1nc(N2CCCCC2C)c2c(C)c(C(=O)Nc3cccc(C(F)(F)F)c3)sc2n1 (centres undefined)	-5.3%	?	?	1.0%	-73.2*	?
COC(=O)C/C=C\[C@@H](C)[C@@H](/C=N\O[C@@H]1O[C@H](COC(C)=O)[C@H](OC(C)=O)[C@H](OC(C)=O)[C@H]1OC(C)=O)OC	4.8%[21 µM]	·	·	·	·	·
COCCCNC(=O)c1sc2nc(C)c(C(=O)Nc3ccc(C)cc3C)c(-c3ccc(Cl)cc3)c2c1N	5.9%	-0.1%	?	-10.0%	·	?
O=C(c1cc(-c2cccnc2)nc2ccccc12)N1CCN(S(=O)(=O)c2cccs2)CC1	0.7%[56.1 µM]	-2.3%	23.1µM*	-5.9%	5.3	?
COc1ccc(OC)c(-c2csc(NC(=O)C3=COCCO3)n2)c1	-0.1%	?	18.4µM*	-21.5%	-12.2	16.4µM*
SMILES	TDP1 inh	TGFb SMAD3 inh	DT40 TDP1 no CPT	HepG2 tox	IL1B secr inh	DT40 TDP1 CPT
Cc1ccccc1N1CCN(Cc2c(C#N)c3ccccc3n2C)CC1	0.0%	4.0%	?	-7.3%	10.9	18.4µM*
O=C(Nc1ccc(Cl)cc1)N1CCCN(Cc2ccc(F)cc2)C1	5.9%	?	20.6µM*	11.2µM*	?	23.1µM*
CCN(CC)C(=O)CSc1nc2cc(S(=O)(=O)N3CCOCC3)ccc2n1CC	2.0%	0.3%	-15.0%	-4.3%	0.5	0.9%
CN(C)CCN(C(=O)c1ccc(Br)s1)c1nc2cc3c(cc2s1)OCCO3	1.2%	-0.5%	-16.7%	19.5%	8.5	7.1%
CCCn1c(SCC(=O)NC2CCC(C)CC2)n[nH]c1=O (centres undefined)	-0.1%[56.1 µM]	-3.0%	14.0%	1.9%	0.0	-14.4%
COc1ccc([C@H]2CC(=O)C=C(c3ccnc4ccc(Cl)cc34)C2)cc1	2.3%	?	9.2µM*	-26.8%	-11.9	8.2µM*
COc1ccc(CCNC(=O)c2ccc3c(c2)sc2nc(-c4ccccc4)cn23)cc1OC	3.9%	-2.7%	7.31µM*	-18.4%	·	5.17µM*
COc1ccc(/[N+]([O-])=C/c2ccco2)cc1	2.4%	10.1%	16.4µM*	8.3%	-3.2	14.6µM*
COc1ccc(CCN2C(=O)C3C4CC(C5C(C(N)=O)=NOC45)C3C2=O)cc1OC (centres undefined)	12.6µM*	13.7%	-15.7%	4.5%	0.0	-5.2%
CC(=O)N1CCc2cc(Br)cc(S(=O)(=O)N3CCC(C(=O)O)CC3)c21	-10.1%	3.7%	-14.9%	0.4%	-10.1	2.1%
COc1ccc(C(=O)C2CCCN(C(=O)c3c4c(nn3C)CCCC4)C2)cc1F (centres undefined)	0.0%	-18.6%	?	-7.6%	0.0	-24.9%
COc1cccc(Nc2nn3c(=O)c4ccccc4nc3s2)c1	-19.1%	2.8%	·	3.7%	·	·
CC(C)NC(=O)Nc1ccc2c(c1)C(=O)N([C@H](C)CO)C[C@H](C)[C@@H](CN(C)S(=O)(=O)c1ccccc1)OCCCC[C@@H](C)O2	·	-4.2%	-8.3%	-2.4%	-11.1	-1.2%
CCC(=O)Nc1cccc(-c2ccc(N3CCC(C)CC3)nn2)c1	1.5%	-2.9%	23.1µM*	-32.2%	?	?

Screening results deposited in PubChem BioAssay by National Center for Advancing Translational Sciences (NCATS).
